The nature of test [1]: Cell Viability - Hek293 (AID 427;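 active = compounds whose dose-response curve shows a full or clear partial loss of cell viability, called from curve shape rather than a numeric limit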;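 also: potency is read from the fitted curve at half-maximal effect; cells exposed to compound for 40 hours at 37 °C before reading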). The conditions noted are these: qHTS. The gist of the method:
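qHTS, human embryonic kidney (adenovirus-transformed) cells; 40 hr cpd, 37 °C; CellTiter-Glo ATP luminescence. Norm: DMSO = 0, 100 uM tamoxifen = 100% inhibition. Hill-fit AC50.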

Test [2] can be described thus: Cell Viability - SK-N-SH (AID 435; calls by dose curve; also: potency is read from the fitted curve at half-maximal effect). The note with it: SK-N-SH neuroblastoma cell viability qHTS. The gist of the method:
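SK-N-SH neuroblastoma cells (1500/well) treated 40 h at 37 °C in complete medium; viability read as cellular ATP by CellTiter-Glo luminescence. Normalized to DMSO and 100 uM tamoxifen; AC50 from Hill fits of qHTS concentration-response.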

A short description of test [3]: Cell Viability - N2a (AID 540). Also: nearly all actives have a fitted effect of over 45% in size. Also: potency is read from the fitted curve at half-maximal effect.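 As to activity change, negative = cytotoxicity: plate controls were DMSO alone for no effect and tamoxifen control for full effect.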 The note with it: N2a mouse neuroblastoma cell viability; activity change, negative = cytotoxicity: at 92.2 µM (top of the series). The gist of the method:
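N2a mouse neuroblastoma, 1500 cells/well, 5 hr settle; compound 40 hr, 37 °C; CellTiter-Glo 20 min RT; luminescence; Hill-fit AC50.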

Test [4] is described as follows: Cell Viability - H-4-II-E (AID 543).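 Also: cells exposed to compound for 40 hours; % is scaled to controls: 0 for no effect and ±100 for the full control effect; nearly all actives have a fitted effect of over 35% in size.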 The conditions noted are these: H-4-II-E rat hepatoma viability; series mostly up to 92.2 µM. The gist of the method:
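qHTS, rat hepatoma H-4-II-E, 1500 cells/well; 40 hr compound exposure, 37 °C; CellTiter-Glo ATP luminescence after 20 min RT; AC50 by standard Hill fit.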

Test [5] in a line: Cell Viability - SH-SY5Y (AID 544).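 Also: cells exposed to compound for 40 hours; nearly all actives have a fitted effect of over 55% in size.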 Also: potency is read from the fitted curve at half-maximal effect.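 As to viability change, negative = cytotoxic: 0% = DMSO alone and -100% = 100 µM tamoxifen.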 The note with it: SH-SY5Y neuroblastoma cell viability; viability change, negative = cytotoxic: at 92.2 µM (top of the series). The gist of the method: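 SH-SY5Y, 1500 cells/well, 5 hr pre-incubation 37 °C; cpd 40 hr 37 °C; CellTiter-Glo 20 min RT; luminescence (ATP) read. qHTS concentration-response, Hill fit → AC50. Tamoxifen, doxorubicin as positive controls.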

A short description of test [6]: Cell Viability - LYMP2-001 (AID 921). Also: nearly all actives have a fitted effect of over 70% in size. Also: potency is read from the fitted curve at half-maximal effect. The note with it: LYMP2-001 lymphoblastoid cell viability; series mostly up to 92.2 µM. The gist of the method: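 Human lymphoblastoid LYMP2-001 cells, 2500 per well, in complete medium, treated 24 h at 37 C. Viability from cellular ATP by CellTiter-Glo luminescence; AC50 from Hill-equation fits of qHTS concentration-response.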

Test [7] in a line: MultiTox-Fluor Cytotoxicity Assay - LYMP1-001 - Live Cells (AID 947).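 Also: 0% = DMSO only and full inhibition = tetraoctylammonium bromide control.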 The note with it: LYMP1-001 lymphoblastoid cells, live-cell protease fluorescence viability; series mostly up to 92.2 µM.
The nature of test [8]: Cell Viability - LYMP2-005 (AID 967). Also: potency is read from the fitted curve at half-maximal effect. The note with it: LYMP2-005 lymphoblastoid cell viability; series mostly up to 92.2 µM. The gist of the method: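 Human lymphoblastoid LYMP2-005 cells, 2,500 per well in complete medium, rested 5 h at 37C then compound-treated 24 h at 37C. Intracellular ATP read by CellTiter-Glo luminescence after 30 min at room temperature; AC50 from Hill-equation fits of concentration-response data.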

The nature of test [9]: Cell Viability - LYMP2-009 (AID 968).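 Also: 0% = DMSO alone and the full-kill end = tetraoctylammonium bromide at 92 µM; nearly all actives have a fitted effect of over 55% in size.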 The conditions noted are these: LYMP2-009 lymphoblastoid cell viability; series mostly up to 92.2 µM.
Test [10] in a line: Cell Viability - LYMP2-015 (AID 971).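 Also: 0% = DMSO only and full effect = 92 µM tetraoctylammonium bromide; nearly all actives have a fitted effect of over 55% in size.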 The note with it: LYMP2-015 lymphoblastoid cell viability; series mostly up to 92.2 µM. The gist of the method: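 qHTS cytotoxicity: 2500 cells/well, 5 hr 37 C, compound 24 hr 37 C, CellTiter-Glo 30 min RT, luminescence. Loss of ATP = toxicity; AC50 via standard Hill fit.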
A short description of test [11]: Cell Viability - LYMP2-019 (AID 973). Also: nearly all actives have a fitted effect of over 55% in size. Also: potency is read from the fitted curve at half-maximal effect.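 As to activity change, negative = cytotoxicity: 0% = DMSO alone and full effect = 92 µM tetraoctylammonium bromide.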 The note with it: LYMP2-019 lymphoblastoid cell line viability; series mostly up to 92.2 µM. The gist of the method:
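qHTS, 1536-well; 2500 cells/well; 5 hr pre-incubation, 24 hr compound exposure, 37 C; CellTiter-Glo added, 30 min RT; luminescence read; AC50 via standard Hill equation.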

The nature of test [12]: Cell Viability - LYMP2-021 (AID 974). The note with it: LYMP2-021 lymphoblastoid cells viability; series mostly up to 92.2 µM. The gist of the method:
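ATP luminescence (CellTiter-Glo, 30 min RT) after 24 h compound exposure at 37 C; 2500 human lymphoblastoid cells/well, 5 h settle beforehand. Cytotoxicity = concentration-dependent ATP drop, AC50 by Hill fit.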

Test [13] in a line: Cell Viability - LYMP2-002 (AID 977).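 Also: plate controls were DMSO only for no effect and 92 µM tetraoctylammonium bromide for full effect.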 The note with it: LYMP2-002 lymphoblastoid cell viability, qHTS; series mostly up to 92.2 µM. The gist of the method:
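In this qHTS viability screen, 2500 human lymphoblastoid cells per well receive compound for 24 hr at 37 C, and luciferase-based ATP luminescence gives the viability signal. Tetraoctylammonium bromide serves as positive control.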

The nature of test [14]: Cell Viability - LYMP2-010 (AID 981). Also: potency is read from the fitted curve at half-maximal effect. The conditions noted are these: LYMP2-010 lymphoblastoid cell viability, qHTS; series mostly up to 92.2 µM. The gist of the method:
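qHTS cytotoxicity, 1536-well: 2500 cells/well, 5 hr settle, 24 hr compound at 37 C, CellTiter-Glo 30 min RT, luminescence read. Decrease in ATP = toxicity; AC50 via standard Hill equation. Positive control tetraoctylammonium bromide.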

The nature of test [15]: Cell Viability - LYMP2-012 (AID 982). The note with it: LYMP2-012 lymphoblastoid cell viability qHTS; series mostly up to 92.2 µM. On the technique in general: In qHTS, concentration-response curves come from the screen itself.
Test [16] in a line: qHTS assay for small molecule agonists of retinoid X receptor alpha signaling (AID 588544). The note with it: HEK293T RXRa-UAS-bla, beta-lactamase reporter, 18 h; 530 nm emission.
Test [17] can be described thus: qHTS assay for small molecule antagonists of retinoid X receptor alpha signaling (AID 588546; active = well fitted inhibition curve with a large enough effect in the signal ratio, with a control signal flat, not every such curve was filed as active; the % refers to the signal ratio;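 also: cells stimulated with 9-cis-retinoic acid as agonist; % is scaled to controls: 0 for no effect and ±100 for the full control effect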). The note with it: HEK293T RXRa-UAS-bla, beta-lactamase ratio, antagonist mode; measured here: W530 green channel, cytotoxicity proxy. The gist of the method: (§1)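 Beta-lactamase reporter inhibition, read as CCF4 fluorescence ratio (ex 405, em 460/530 nm) after 2 h at RT. HEK293T UAS-bla cells, 2500/well, were stimulated with 9-cis-RA at 500 or 100 nM final alongside test compound for 18 h at 37 C.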

Test [18] concerns the target Retinoic acid receptor RXR-alpha (Homo sapiens) (UniProt P19793). Described as above. The note with it: HEK293T RXRa-UAS-bla, beta-lactamase ratio, antagonist mode. The gist of the method:
as §1

Test [19] is described as follows: qHTS assay for small molecule disruptors of the mitochondrial membrane potential - 5 hr assay (AID 651755; calls by dose curve; also: nearly all actives have a fitted effect of over 40% in size; also: potency is read from the fitted curve at half-maximal effect). The note with it: JC-1-type ratio dye; series mostly up to 92.2 µM. The gist of the method: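 Seed HepG2 overnight, add compound, incubate 5 hr at 37C and 5% CO2, stain 30 min with Mito-MPS, then measure monomer (490/535 nm) and aggregate (540/590 nm) fluorescence.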

The nature of test [20]: qHTS assay for small molecule agonists of the antioxidant response element (ARE) signaling pathway measured by Nrf2-dependant transcriptional activity (AID 720636; active = well fitted curve in the direction sought with a large enough effect in the repeat runs; an effect the other way counts as inactive or inconclusive; also: potency is read from the fitted curve at half-maximal effect). The conditions noted are these: ARE-luc HepG2, Nrf2 luciferase reporter, 16 h; series mostly up to 92.4 µM. The gist of the method: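 Quantitative HTS format in HepG2 cells stably expressing an ARE-luciferase reporter; 16 hr compound treatment at 37 C, luciferase signal detected with ONE-Glo.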

We go through 8 molecules from PubChem BioAssay (NCATS).

Several values for one entry are separate records, joined by “and”; a condition that tells them apart may be missing. Equal entries are not always repeated. Results filed as inconclusive are left out. Activity calls are given as the source filed them. Unless noted, calls follow the shape of the dose curve; as a rule, active = well fitted curve in the direction sought with a large enough effect; inconclusive = small, poorly fitted or top-dose-only effect, or another doubt; inactive = no such curve, though single readings can be large; an effect the other way counts as inactive or inconclusive.

Chain of Retinoic acid receptor RXR-alpha (Homo sapiens) (P19793 whole entry, looked up): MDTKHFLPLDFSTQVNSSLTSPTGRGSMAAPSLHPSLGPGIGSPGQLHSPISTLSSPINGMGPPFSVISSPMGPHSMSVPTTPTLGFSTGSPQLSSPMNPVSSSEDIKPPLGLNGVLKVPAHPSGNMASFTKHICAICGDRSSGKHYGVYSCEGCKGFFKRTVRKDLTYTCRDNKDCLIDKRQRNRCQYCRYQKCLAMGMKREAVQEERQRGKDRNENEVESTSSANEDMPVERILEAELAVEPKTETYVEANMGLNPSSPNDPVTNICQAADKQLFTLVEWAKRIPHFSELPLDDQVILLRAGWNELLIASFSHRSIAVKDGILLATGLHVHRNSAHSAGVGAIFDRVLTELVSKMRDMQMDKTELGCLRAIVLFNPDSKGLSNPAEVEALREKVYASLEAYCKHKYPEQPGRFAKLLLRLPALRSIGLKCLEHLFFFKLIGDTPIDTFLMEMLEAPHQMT

Regarding `Cc1ccccc1OCC1CO1` (stereo not given), the Potency in test [1] and in test [2] was > 92 µM (inactive) throughout. Moreover, the activity change, negative = cytotoxicity in test [3] is -6.29% (inactive). Moreover, the Potency result in test [4], in test [5], in [6], in test [7], in test [8] and in test [9] was “inactive” in each case. The Potency entry in [10], in test [11], in [12], in test [13], in test [14] and in [15] was “inactive” in each case. Moreover, the Potency entry in test [19] and in [20] was “inactive” each time. Moreover, the max response in test [16] is 14.4%; in test [17] it was -1.65%; in test [18], 0.471% (inactive).

In the case of `O=C(Cl)c1ccc([N+](=O)[O-])cc1`, the Potency in test [1] was > 92 µM (inactive). In addition, the activity change, negative = cytotoxicity in [3] is 7.26% (inactive). Also, the Potency entry in test [4], in [6], in test [7], in test [9], in test [10] and in test [11] was “inactive” throughout. Further, the Potency result in [12], in test [13], in [14], in test [15], in [19] and in test [20] was “inactive” throughout. The max response was -12.7% in test [16], -4.54% in test [17] and 11.8% (inactive) in test [18].

Turning to `O=[N+]([O-])c1cc(N(CCO)CCO)ccc1NCCO`, the Potency entry in [6], in test [7], in test [8], in test [9], in test [10] and in test [13] was “inactive” each time. Moreover, the Potency entry in test [14], in [15] and in [20] was “inactive” in each case. For the same molecule, the max response was 7.09% and -3.73% in [16]; 5.15% and -22.9% in [17]; 0.262% (inactive) and 0.951% (inactive) in test [18].

Regarding `Cc1ccc(O)c(N)c1`, the Potency in test [1] was > 92 µM (inactive); in test [5] it was 20 µM (active); in [6] it was 50.1 µM (active); in [8] it was 50.1 µM (active); in test [11] it was 39.8 µM (active); in test [14], 39.8 µM (active). Besides, the results for the Potency in test [19] and in test [20] were 33.5 µM (active) and 42.2 µM (active), respectively. In addition, the Potency entry in test [7] and in test [13] was “inactive” each time. Further, the max response in test [16] was 23.6%; in test [17] it was -2.88%; in [18], 11.9% (inactive).

On to `Nc1ccc(-c2ccc(N)c(O)c2)cc1O`, for which, in test [2], the Potency is > 92 µM (inactive). In test [3], the activity change, negative = cytotoxicity was -122% (active). Further, the Potency result in test [7], in [13] and in [20] was “inactive” each time. Also, the max response in test [17] is -41.6%; in [18] it was -12% (inactive).

On to `Cc1cc2nc(N)sc2cc1C`, for which the Potency in test [1] and in test [2] was > 92 µM (inactive) each time. Besides, the Potency entry in test [5], in test [6], in [7], in [8], in test [9] and in test [10] was “inactive” each time. The Potency result in test [11], in [12], in test [13], in test [14], in [15] and in test [19] was “inactive” each time. In addition, the max response in test [16] is -11.8%; in test [17] it was 0.388%; in test [18] it was 9.41% (inactive).

Consider `Oc1cc(Cl)cc(Cl)c1Cl`, for which, in test [3], the Potency is 31.6 µM (active). Also, the Potency entry in test [4], in [6], in test [7], in test [8], in test [10] and in test [11] was “inactive” throughout. The Potency entry in test [13], in [14], in test [15] and in test [20] was “inactive” throughout. In addition, the max response in [16] worked out at 0.211%.

Take `c1ccc(Nc2cccc3ccccc23)cc1`: the Potency in test [1] and in [2] was > 92 µM (inactive) each time. In addition, the Potency result in test [4], in [5], in test [6], in test [7], in test [8] and in test [9] was “inactive” throughout. The Potency entry in test [10], in test [11], in test [12], in [13], in [14] and in test [15] was “inactive” throughout. Further, the max response in test [16] is -7.08% and 4.25%; in test [17], 1.85%; in [18] it was -23.3% (inactive).
